For 40 compounds, growth inhibition results are on record in PubChem BioAssay (NCI).

About 79,000 compounds went through this panel and 15% of them were active in at least one assay; those are over-represented in the sample as a whole. Calls of active or inactive are those of the source. Cut-off read from the data, not from the text of the source: active = growth inhibition above about 70%; inactive = the rest.

A short description of one assay: NCI Yeast Anticancer Drug Screen. Data for the rad50 strain (AID 155).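 Note: 0% = growth of vehicle-only cultures of the same strain.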 The settings on record: S. cerevisiae rad50 strain growth inhibition; at 50.0 µM; stronger effect = higher value. In a few lines:
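Inhibition values express reduced yeast growth in compound-treated cultures relative to vehicle-treated controls.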
For `CCC1(c2ccc(N3C(=O)c4ccccc4C3=O)cc2)CCC(=O)NC1=O` (stereo not given), the growth inhibition was -5.4% (inactive).

Consider `CN(C)c1c([N+](=O)[O-])cc(N2C(=O)C=CC2=O)cc1[N+](=O)[O-]`, for which the growth inhibition was 91.8% (active).

For `CCOC1(OCC)Oc2c(Cl)c(Cl)c(Cl)c(Cl)c2OC1(OCC)OCC`, the growth inhibition is 98.3% (active).

As to `CC(=O)NC1=C(Oc2ccccc2)C(=O)c2ccccc2C1=O`, the growth inhibition is 99.2% (active).

Consider `CC1SC(=S)N(c2ccc(Cl)cc2)C1=O` (stereo not given), for which the growth inhibition was 71% (active).

As for `CC(NNC(=S)N1CC2CCC(CC2)C1)c1cc2ccccc2cn1` (stereo not given), the growth inhibition is 96.9% (active).

As to `CCCCCCCCCCCCCC(=O)N1CCOCC1`, the growth inhibition is 97.8% (active).

In the case of `COC(O)C(=O)c1c2c(cc3c1CC1(Cc4cc5c(cc4C1)CCC5)C3)CCC2` (stereo not given), the growth inhibition is 69% (inactive).

Regarding `CCC(=O)OCC(=O)c1ccc(-c2ccccc2)cc1`, the growth inhibition is -5.1% (inactive).

With `CN(Cc1cnc2nc(N)nc(N)c2n1)c1ccc(C(=O)NC(CCC(=O)O)C(=O)O)cc1` (stereo not given), the growth inhibition was 37.2% (inactive).

On to `COc1ccc(C(=O)Nc2ccc(O)c(=O)cc2)cc1`, for which the growth inhibition was 93.5% (active).

`c1cc[c]([Sn]([NH]c2ncnc3[nH]cnc23)([NH]c2ncnc3[nH]cnc23)[c]2ccccc2)cc1`: the growth inhibition was 71% (active).

Turning to `CCCCCCCCCCCC1C(C#N)C(=O)NC(=O)C1C#N` (stereo not given), the growth inhibition is 49.3% (inactive).

In the case of `c1ccc(CSc2nnc3c4ccccc4c4ccccc4c3n2)cc1`, the growth inhibition was -22.6% (inactive).

With `Cc1ccc(-n2cc(-c3ccc(Cl)cc3)c3c(N)ncnc32)cc1`, the growth inhibition was 97.1% (active).

On to `C[C@]12CCC3[C@@H](CC[C@@H]4c5nonc5CC[C@]34C)C1CCC(=O)N2` (stereo not given in full), for which the growth inhibition is 50.1% (inactive).

As for `CCN(CC)Cc1cc(N=Nc2c(O)ccc3c(N=Nc4ccc(O)c(CN(CC)CC)c4)c(O)ccc23)ccc1O`, the growth inhibition is 96.4% (active).

For `CC(C)(C)c1ccc(OC(=O)Nc2ccc(Cl)cc2[N+](=O)[O-])c(Br)c1`, the growth inhibition was 33% (inactive).

Regarding `CCC(CCCN(CC)CCc1ccccc1)OC(=O)c1cc(OC)c(OC)c(OC)c1` (stereo not given), the growth inhibition was 22.4% (inactive).

With `CCN1/C(=C\c2cc[n+](CC)c3ccccc23)C=Cc2ccccc21`, the growth inhibition is 42.4% (inactive).

Consider `CC1=C(C(=O)Nc2ccccc2C)C(c2ccc(Cl)c(Cl)c2)C(C(=O)Nc2ccccc2C)=C(C)N1`, for which the growth inhibition is 84% (active).

With `Clc1ccc2nc3c(c(N4CCOCC4)c2c1)CCCC3`, the growth inhibition was 99% (active).

As to `N#Cc1cc2cccn2c2c1cnn2-c1ccccc1`, the growth inhibition is 19% (inactive).

For `COc1cccc(C2c3cc4c(cc3OC(Nc3ccccc3)C2C)OCO4)c1O` (stereo not given), the growth inhibition was 77.5% (active).

As for `Nc1nc(-c2ccccc2)c(-c2ccccc2)c(-c2nc(N)nc(-c3ccccc3)c2-c2ccccc2)n1`, the growth inhibition was -4% (inactive).

On to `CCOC(C)c1ccccc1` (stereo not given), for which the growth inhibition is -37% (inactive).

As to `O=C1OC(CCCl)(c2ccccc2)CC1CN1CCOCC1` (stereo not given), the growth inhibition is 70% (active).

Turning to `OC(Cc1ccccc1)(c1ccccc1)C(O)(Cc1ccccc1)c1ccccc1` (stereo not given), the growth inhibition was 85.2% (active).

Take `COc1ccc(N=N/N=c2\sc3cc(OC)ccc3n2C)cc1`: the growth inhibition was 29.4% (inactive).

For `CCCCCC(CO)C(O)(C(F)(F)F)C(F)(F)F` (stereo not given), the growth inhibition is 44.8% (inactive).

In the case of `CC1=C(C(=O)Nc2ccccc2)C(c2ccccc2F)C(C(=O)Nc2ccccc2)=C(C)N1`, the growth inhibition is 48.4% (inactive).

With `CCOCCC(=O)NNc1ccccc1`, the growth inhibition is 26.2% (inactive).

Consider `CCOC(=O)C(Br)C(Br)c1cccc([N+](=O)[O-])c1` (stereo not given), for which the growth inhibition is 99.7% (active).

For the compound `Cc1ccc(-c2c(C#N)c(-c3ccccc3)n(NS(=O)(=O)c3ccc(C)cc3)c(=O)c2C#N)cc1`, the growth inhibition is 73.5% (active).

With `CNC(=O)N1N[C@H](c2ccccc2)[C@@H]1c1ccccc1`, the growth inhibition is 30.6% (inactive).

Turning to `CCCCCCCCCN(CCCCCCCCC)CC(O)c1cc2c(c3ccccc13)CCCC2` (stereo not given), the growth inhibition is 99% (active).

With `O=C(O)C(c1ccc(Cl)cc1)c1ccc(Cl)cc1`, the growth inhibition is 95.3% (active).

For the compound `O=C1c2ccc3ccccc3c2CN2C(=O)CCC12` (stereo not given), the growth inhibition was 25.2% (inactive).

As for `CCCCCCCCCCCCCCCCNc1ccn(C2CC(OP(=O)(O)OCC3OC(n4cc(CC)c(=O)[nH]c4=O)CC3O)C(CO)O2)c(=O)n1` (stereo not given), the growth inhibition is 41.8% (inactive).

Consider `Cc1cc(Cl)c(O)c(-c2cc(-c3cccc([N+](=O)[O-])c3)c3c(N)[nH]c(=S)nc3n2)c1`, for which the growth inhibition was 28.6% (inactive).

A further assay can be described thus: NCI Yeast Anticancer Drug Screen. Data for the mec2-1 strain (AID 157). Particulars: S. cerevisiae mec2-1 strain, at 5.0 µM (retest, dose inferred, filed as 0.5), stronger effect = higher value. A digest of the protocol: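 Compounds were applied to mec2-1 yeast cells. Their growth was then compared with that of vehicle-treated cultures to give growth inhibition.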
Take `CCC1(c2ccc(N3C(=O)c4ccccc4C3=O)cc2)CCC(=O)NC1=O` (stereo not given): the growth inhibition is -36% (inactive).

For the compound `CN(C)c1c([N+](=O)[O-])cc(N2C(=O)C=CC2=O)cc1[N+](=O)[O-]`, the growth inhibition is 88% (active).

As for `CCOC1(OCC)Oc2c(Cl)c(Cl)c(Cl)c(Cl)c2OC1(OCC)OCC`, the growth inhibition is 13% (inactive).

For the compound `CC(=O)NC1=C(Oc2ccccc2)C(=O)c2ccccc2C1=O`, the growth inhibition is 98% (active).

As to `CC1SC(=S)N(c2ccc(Cl)cc2)C1=O` (stereo not given), the growth inhibition was 0% (inactive).

In the case of `CC(NNC(=S)N1CC2CCC(CC2)C1)c1cc2ccccc2cn1` (stereo not given), the growth inhibition was 97% (active).

Consider `CCCCCCCCCCCCCC(=O)N1CCOCC1`, for which the growth inhibition is -3% (inactive).

In the case of `COC(O)C(=O)c1c2c(cc3c1CC1(Cc4cc5c(cc4C1)CCC5)C3)CCC2` (stereo not given), the growth inhibition was 99% (active).

In the case of `CCC(=O)OCC(=O)c1ccc(-c2ccccc2)cc1`, the growth inhibition is -8% (inactive).

For the compound `CN(Cc1cnc2nc(N)nc(N)c2n1)c1ccc(C(=O)NC(CCC(=O)O)C(=O)O)cc1` (stereo not given), the growth inhibition is -16% (inactive).

As to `COc1ccc(C(=O)Nc2ccc(O)c(=O)cc2)cc1`, the growth inhibition is 38% (inactive).

As to `c1cc[c]([Sn]([NH]c2ncnc3[nH]cnc23)([NH]c2ncnc3[nH]cnc23)[c]2ccccc2)cc1`, the growth inhibition is -6% (inactive).

Take `CCCCCCCCCCCC1C(C#N)C(=O)NC(=O)C1C#N` (stereo not given): the growth inhibition was 90% (active).

On to `c1ccc(CSc2nnc3c4ccccc4c4ccccc4c3n2)cc1`, for which the growth inhibition was 8% (inactive).

With `Cc1ccc(-n2cc(-c3ccc(Cl)cc3)c3c(N)ncnc32)cc1`, the growth inhibition is 15% (inactive).

Take `C[C@]12CCC3[C@@H](CC[C@@H]4c5nonc5CC[C@]34C)C1CCC(=O)N2` (stereo not given in full): the growth inhibition is 5% (inactive).

For the compound `CCN(CC)Cc1cc(N=Nc2c(O)ccc3c(N=Nc4ccc(O)c(CN(CC)CC)c4)c(O)ccc23)ccc1O`, the growth inhibition is -2% (inactive).

For the compound `CC(C)(C)c1ccc(OC(=O)Nc2ccc(Cl)cc2[N+](=O)[O-])c(Br)c1`, the growth inhibition was 2% (inactive).

`CCC(CCCN(CC)CCc1ccccc1)OC(=O)c1cc(OC)c(OC)c(OC)c1` (stereo not given): the growth inhibition is -10% (inactive).

As to `CCN1/C(=C\c2cc[n+](CC)c3ccccc23)C=Cc2ccccc21`, the growth inhibition was 2% (inactive).

`CC1=C(C(=O)Nc2ccccc2C)C(c2ccc(Cl)c(Cl)c2)C(C(=O)Nc2ccccc2C)=C(C)N1`: the growth inhibition is 2% (inactive).

Take `Clc1ccc2nc3c(c(N4CCOCC4)c2c1)CCCC3`: the growth inhibition is 92% (active).

For the compound `N#Cc1cc2cccn2c2c1cnn2-c1ccccc1`, the growth inhibition was 8% (inactive).

Turning to `COc1cccc(C2c3cc4c(cc3OC(Nc3ccccc3)C2C)OCO4)c1O` (stereo not given), the growth inhibition is -8% (inactive).

Turning to `Nc1nc(-c2ccccc2)c(-c2ccccc2)c(-c2nc(N)nc(-c3ccccc3)c2-c2ccccc2)n1`, the growth inhibition is 6% (inactive).

Consider `CCOC(C)c1ccccc1` (stereo not given), for which the growth inhibition is 42% (inactive).

In the case of `O=C1OC(CCCl)(c2ccccc2)CC1CN1CCOCC1` (stereo not given), the growth inhibition is -10% (inactive).

For `OC(Cc1ccccc1)(c1ccccc1)C(O)(Cc1ccccc1)c1ccccc1` (stereo not given), the growth inhibition was 20% (inactive).

Take `COc1ccc(N=N/N=c2\sc3cc(OC)ccc3n2C)cc1`: the growth inhibition was 3% (inactive).

Consider `CCCCCC(CO)C(O)(C(F)(F)F)C(F)(F)F` (stereo not given), for which the growth inhibition is -26% (inactive).

For the compound `CC1=C(C(=O)Nc2ccccc2)C(c2ccccc2F)C(C(=O)Nc2ccccc2)=C(C)N1`, the growth inhibition was -4% (inactive).

With `CCOCCC(=O)NNc1ccccc1`, the growth inhibition is 0% (inactive).

As for `CCOC(=O)C(Br)C(Br)c1cccc([N+](=O)[O-])c1` (stereo not given), the growth inhibition was 93% (active).

`Cc1ccc(-c2c(C#N)c(-c3ccccc3)n(NS(=O)(=O)c3ccc(C)cc3)c(=O)c2C#N)cc1`: the growth inhibition is 28% (inactive).

`CNC(=O)N1N[C@H](c2ccccc2)[C@@H]1c1ccccc1`: the growth inhibition was 15% (inactive).

For the compound `CCCCCCCCCN(CCCCCCCCC)CC(O)c1cc2c(c3ccccc13)CCCC2` (stereo not given), the growth inhibition is 38% (inactive).

Consider `O=C(O)C(c1ccc(Cl)cc1)c1ccc(Cl)cc1`, for which the growth inhibition is 9% (inactive).

For the compound `O=C1c2ccc3ccccc3c2CN2C(=O)CCC12` (stereo not given), the growth inhibition was -11% (inactive).

With `CCCCCCCCCCCCCCCCNc1ccn(C2CC(OP(=O)(O)OCC3OC(n4cc(CC)c(=O)[nH]c4=O)CC3O)C(CO)O2)c(=O)n1` (stereo not given), the growth inhibition is 26% (inactive).

For `Cc1cc(Cl)c(O)c(-c2cc(-c3cccc([N+](=O)[O-])c3)c3c(N)[nH]c(=S)nc3n2)c1`, the growth inhibition was -6% (inactive).
